Out of some 1,200 compounds screened, about 480 (40%) were called active. Inconclusive results (about 29%) are left out. The call rests on the fitted dose curve; in most records, active means well fitted inhibition curve with a large enough effect; inconclusive means small, poorly fitted or top-dose-only effect; inactive means no such curve, though single readings can be large or run the other way. Some of the results follow.
On the % scale 0 is the no-effect control and ±100 the full control effect; potency means the concentration at half of the fitted maximal effect.

The nature of the assay: qHTS Assay to Find Inhibitors of Chronic Active B-Cell Receptor Signaling: Hit Validation in Primary Screen. Further: nearly all actives have a fitted effect of over 75% in size. The settings on record: ABC-DLBCL IkB-luc/CBR ratio luminescence, 4 h; series mostly up to 46.1 µM; activity change, negative = inhibition: at the top concentration. The text has this: Diffuse large B-cell lymphoma (DLBCL) is the most common category of non-Hodgkin lymphoma, with ~20,000 new cases per year in the United States. DLBCL should be regarded as a collection of different neoplasms. Microarray gene expression analysis has defined two principal types of DLBCL, named for their similarity to normal B cell stages or activation states: a germinal center B-cell (GCB) type, and an activated B-cell (ABC) type. In ABC-DLBCL, a constitutive high-level activity of the NF-kappaB family of transcription factors has been observed (1) and NF-kappaB target genes are more highly expressed in ABC primary tumors than in GCB tumors. Functional studies have shown a constitutive high-level activity of the IkappaB (inhibitor of kappa-B) kinase (IKK) complex. […] Further analysis of DLBCL primary tumors for NF-kappaB target gene expression imply that although CARD11 is required for constitutive IKK activity in all ABC-DLBCL lines, mutations in CARD11 may be the root cause of IKK activation only in lines or tumors with such mutations. In other words, CARD11 mutations may explain NF-kappaB activation in only 10% of ABC-DLBCL cases. […] This process has been termed 'chronic active BCR signaling' (CABS). The goal of this screen is to find small-molecule inhibitors of the CABS pathway found in ABC-DLBCL lines using a cell-based assay that measures IkappaBalpa stability, which has already been extensively validated in the OCI-Ly3 line (PubChem AID:445; REF: 4). […] A cell-sensor assay for I-kappa-B-alpha stabilization has been developed. The assay uses green (CBG68) and red (CBR) emitting beetle luciferases [Chroma-GloTM developed by Promega Corp.] where the green luciferase is fused to IkappaBalpha and the red luciferase is present in its native state. Both luciferase genes are stably present in the TMD8 human ABC DLBCL cell line, but their expression is under the control of tetracycline-inducible promoters. Following the addition of doxycycline to induce expression of the luciferases, the green luminescence in control cultures rises only slowly because the CBG fusion partner IkappaBalpha is targeted by IKK activity for rapid degradation. In contrast, green luminescence rises rapidly in the presence of proteasome inhibitors or IKK inhibitors. The rise in red luminescence of CBR is not affected by proteasome or IKK inhibitors, and serves as normalization for cell number and nonspecific effects. Compounds were screened as a concentration-titration series that ranged from 46 uM to 3 nM. NIH Molecular Libraries Probe Production Network [MLPCN] NIH Chemical Genomics Center [NCGC] MLPCN Grant: R03 DA031086 PI Name: Dr. R. Eric Davis
Cells were seeded in 1536-well plates at 5000 cells/4uL in IMDM medium containing 0.5% FBS, w/o phenol red, 1% penicillin/streptomycin. Then, 23 nL of compounds or DMSO were delivered to each well using a pin tool. One uL 20ng/ml doxycycline was then dispensed into white solid 1536-well plates and the plates were incubated at 37C/5% C02 in a cell incubator for 4 hrs. Then 4 uL luminescent substrate mix (in-house prepared: 150 mM Tris-Cl, pH 7.6, 3 mM MgCl2, 1% Triton X-100, 5 mM DTT, 0.2 mM CoA, 0.15 mM ATP, 5 mM D-luciferin, final concentrations) was added to each well. The plate was incubated at r.t. for 10-15 min. The plates were measured on a ViewLux plate reader for green luminescence (540/20 nm filter) and red luminescence (618/8 nm filter). The green and red luminescent signals were corrected for red and green luminescence filter overlap using previously determined filter calibration constants (determined using the procedure outlined in the Promega Technical Manual; REF 4). The %Activity was determined from the ratio of corrected green/red luminescent values. MG132 were used as control. Green luminescent and ratio %Activity was determined by normalizing to the difference in signal between basal cells (0% Activity) and cells incubated with 10 uM of the proteasome inhibitor MG-132 (100% Activity). […]
As to `CC1(CCc2ccc(O)cc2)NC(=O)NC1=O` (centres undefined), the “activity change, negative = inhibition” value was -10.3% (inactive).
For `CCOC(=O)c1[nH]c(C)c(C(=O)Nc2cc(Cl)ccc2C)c1C`, the Potency is 7.31 µM (active).
For the compound `CCCC1=Nc2cc(C(=O)NCCCOCC)ccc2Sc2ccccc21`, the Potency was 1.03 µM (active).
On to `O=C(Nc1nnc(SCc2ccc(F)cc2)s1)c1ccccn1`, for which the “activity change, negative = inhibition” value was 49.8% (inactive).
Regarding `COc1cccc(/C=N/Nc2nc(Nc3ccccc3)nc(-n3nc(C)cc3C)n2)c1O`, the Potency was 0.92 µM (active).
In the case of `COc1cccc(N2CCN(C(=O)c3ccc(CS(=O)c4ccccc4Cl)o3)CC2)c1` (centres undefined), the Potency is 1.84 µM (active).
The same measure, in the same setting: the result for `Cc1c(CCC(=O)N2CCC[C@H]2C(=O)O)c(=O)oc2cc3oc4c(c3cc12)CCCC4` reads 23.1 µM (active); that for `O=C(Nc1nc2ccc(F)cc2s1)c1ccccn1`, 1.46 µM (active).
`O=[N+]([O-])c1cc(Cl)c2cccnc2c1O`: the “activity change, negative = inhibition” value was -5.39% (inactive).
Take `COc1ccccc1-c1nc2c3ccccc3nc(=S)n2[nH]1`: the “activity change, negative = inhibition” value is -12.7% (inactive).
Turning to `CCC1=Nc2cc(C(=O)NCc3ccco3)ccc2Sc2ccc(C)cc21`, the Potency is 1.16 µM (active).
Take `COc1ccc(CC2(CO)CCN(Cc3cccc4nccnc34)CC2)cc1`: the “activity change, negative = inhibition” value was -8.35% (inactive).
As for `COc1ccc(NS(=O)(=O)c2cc(NC(=O)CNC(=O)c3cccc(OC)c3)ccc2C)cc1`, the “activity change, negative = inhibition” value is 48.4% (inactive).
Same read-out and setting: to `CCOC(=O)COc1cccc2c(=O)n(CC(=O)NCc3ccccc3)ccc12` belongs 41.5% (inactive).
Regarding `Cc1onc(-c2ccccc2)c1-c1nc2cc(Cl)ccc2c(=O)o1`, the Potency was 2.31 µM (active).
Still for that read-out and setting: to `CN(C)c1nc(=Nc2cccc(Cl)c2)ss1` belongs 20.6 µM (active).
For `CCOc1c(Br)cc(CNc2ccc3c(c2)OCCO3)cc1OC`, the Potency is 10.3 µM (active).
Regarding `Cc1ccsc1/C=C/C1=NCCCN1C`, the “activity change, negative = inhibition” value was -7.76% (inactive).
Regarding `Cc1c(/C=N\NC(=O)C2COc3ccccc3O2)c2ccccc2n1C` (centres undefined), the Potency is 2.59 µM (active).
Take `COc1cc(/C=C\C(=O)OCn2nnc3ccccc3c2=O)cc(OC)c1OC`: the “activity change, negative = inhibition” value is 109% (inactive).
`COc1ccccc1NC(=O)c1c(N=Cc2c(O)ccc3ccccc23)cnn1C`: the Potency was 3.26 µM (active).
The same measure, in the same setting: to `CCOc1ccc(S(=O)(=O)Nc2ccc3oc(C)c(C(=O)OCCOC)c3c2)cc1` belongs 8.2 µM (active); to `COc1ccc(Nc2cc(C)nc(-n3nc(C)cc3C)n2)cc1`, 7.31 µM (active); to `CCCOc1ccccc1C1CC(=O)Nc2cc3c(cc21)OCO3` (centres undefined), 6.51 µM (active).
On to `Cc1ccc(C(=O)Nc2nc(C)c(C(=O)Nc3ccc4c(c3)CCC4)s2)cc1`, for which the Potency is 4.61 µM (active).
For `NC(=S)N/N=C\c1ccc(-c2cccc(Cl)c2Cl)o1`, the “activity change, negative = inhibition” value was -2.4% (inactive).
Take `COc1ccccc1-n1cnc2cc(NCc3cccs3)ccc21`: the Potency is 16.4 µM (active).
In the case of `COc1ccc(S(=O)(=O)N2c3ccccc3OCC2C)cc1` (centres undefined), the Potency is 16.4 µM (active).
Regarding `Cc1ccccc1NCC(=O)c1ccc(Br)cc1`, the “activity change, negative = inhibition” value was -0.682% (inactive).
